Structures are written as SMILES.

Data on twelve compounds can be found in ChEMBL document CHEMBL5724796, “Tm Shift (DSF) assay results for EUbOPEN Chemogenomics Library” (2024).

What all share (conditions): Compound concentration 20.0 uM
In experiment [1] the target is Tyrosine-protein kinase ABL1 (Homo sapiens) (UniProt P00519).
In experiment [2] the target is Bromodomain-containing protein 4 (Homo sapiens) (UniProt O60885).
Experiment [3] concerns the target Cyclin-dependent kinase 2 (Homo sapiens) (UniProt P24941).
Experiment [4] has as its target Casein kinase I isoform delta (Homo sapiens) (UniProt P48730).
The target of experiment [5] is Glycogen synthase kinase-3 beta (Homo sapiens) (UniProt P49841).
Experiment [6] addresses Mitogen-activated protein kinase 1 (Homo sapiens) (UniProt P28482).
Experiment [7] concerns the target T1, Aurora kinase A (Homo sapiens) (UniProt O14965).
T1 sequence (whole entry): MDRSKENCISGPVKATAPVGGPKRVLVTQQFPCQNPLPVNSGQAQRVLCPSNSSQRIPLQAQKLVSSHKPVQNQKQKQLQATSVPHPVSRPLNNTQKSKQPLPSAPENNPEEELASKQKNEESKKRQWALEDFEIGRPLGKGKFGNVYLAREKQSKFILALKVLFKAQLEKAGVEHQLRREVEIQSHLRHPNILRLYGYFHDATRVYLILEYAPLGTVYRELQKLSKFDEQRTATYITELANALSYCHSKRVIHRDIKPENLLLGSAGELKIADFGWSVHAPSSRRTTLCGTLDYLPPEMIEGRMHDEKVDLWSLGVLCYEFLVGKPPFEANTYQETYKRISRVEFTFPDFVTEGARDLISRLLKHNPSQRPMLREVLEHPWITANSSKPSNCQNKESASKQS

In experiment [8] the target is T2, Transcription intermediary factor 1-alpha (Homo sapiens) (UniProt O15164).
T2 sequence (whole entry): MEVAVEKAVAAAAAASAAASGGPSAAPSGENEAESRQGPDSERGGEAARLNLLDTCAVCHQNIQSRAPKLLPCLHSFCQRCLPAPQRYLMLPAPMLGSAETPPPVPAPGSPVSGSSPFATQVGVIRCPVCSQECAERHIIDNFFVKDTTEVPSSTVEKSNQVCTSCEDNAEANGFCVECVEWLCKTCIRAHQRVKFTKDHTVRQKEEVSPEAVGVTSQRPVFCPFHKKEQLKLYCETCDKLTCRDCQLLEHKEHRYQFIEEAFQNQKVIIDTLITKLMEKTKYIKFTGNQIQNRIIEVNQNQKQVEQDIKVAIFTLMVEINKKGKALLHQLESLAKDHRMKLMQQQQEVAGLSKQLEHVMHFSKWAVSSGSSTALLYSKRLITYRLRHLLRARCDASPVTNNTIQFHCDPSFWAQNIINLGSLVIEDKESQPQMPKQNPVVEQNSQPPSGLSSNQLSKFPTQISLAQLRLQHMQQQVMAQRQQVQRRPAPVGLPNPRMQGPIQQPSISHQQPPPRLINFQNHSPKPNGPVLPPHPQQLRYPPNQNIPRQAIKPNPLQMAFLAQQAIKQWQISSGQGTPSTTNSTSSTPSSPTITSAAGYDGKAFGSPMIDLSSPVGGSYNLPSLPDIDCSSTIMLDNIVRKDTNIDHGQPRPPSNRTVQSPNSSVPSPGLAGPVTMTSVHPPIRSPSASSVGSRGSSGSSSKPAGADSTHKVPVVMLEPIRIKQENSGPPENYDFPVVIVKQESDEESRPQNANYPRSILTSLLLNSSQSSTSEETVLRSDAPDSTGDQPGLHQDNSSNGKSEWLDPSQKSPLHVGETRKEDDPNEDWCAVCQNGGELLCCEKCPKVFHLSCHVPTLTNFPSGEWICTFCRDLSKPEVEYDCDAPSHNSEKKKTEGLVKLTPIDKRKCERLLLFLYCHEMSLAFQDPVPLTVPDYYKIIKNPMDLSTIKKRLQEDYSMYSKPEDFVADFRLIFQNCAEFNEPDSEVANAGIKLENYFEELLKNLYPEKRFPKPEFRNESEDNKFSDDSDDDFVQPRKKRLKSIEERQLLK

Sequence of Casein kinase I isoform delta (Homo sapiens) (P48730 whole entry, looked up, canonical isoform): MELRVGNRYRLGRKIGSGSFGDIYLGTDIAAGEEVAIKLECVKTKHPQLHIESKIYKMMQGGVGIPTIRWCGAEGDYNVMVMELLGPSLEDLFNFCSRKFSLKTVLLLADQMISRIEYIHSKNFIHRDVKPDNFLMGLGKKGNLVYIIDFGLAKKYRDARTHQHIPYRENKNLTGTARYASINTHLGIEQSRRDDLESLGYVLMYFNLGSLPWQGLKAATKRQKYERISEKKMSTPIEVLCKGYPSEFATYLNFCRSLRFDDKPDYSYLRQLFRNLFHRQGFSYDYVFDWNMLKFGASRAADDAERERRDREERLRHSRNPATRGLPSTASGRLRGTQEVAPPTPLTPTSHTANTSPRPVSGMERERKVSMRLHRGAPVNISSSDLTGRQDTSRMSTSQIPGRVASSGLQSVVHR
Sequence of Glycogen synthase kinase-3 beta (Homo sapiens) (P49841 whole entry, looked up): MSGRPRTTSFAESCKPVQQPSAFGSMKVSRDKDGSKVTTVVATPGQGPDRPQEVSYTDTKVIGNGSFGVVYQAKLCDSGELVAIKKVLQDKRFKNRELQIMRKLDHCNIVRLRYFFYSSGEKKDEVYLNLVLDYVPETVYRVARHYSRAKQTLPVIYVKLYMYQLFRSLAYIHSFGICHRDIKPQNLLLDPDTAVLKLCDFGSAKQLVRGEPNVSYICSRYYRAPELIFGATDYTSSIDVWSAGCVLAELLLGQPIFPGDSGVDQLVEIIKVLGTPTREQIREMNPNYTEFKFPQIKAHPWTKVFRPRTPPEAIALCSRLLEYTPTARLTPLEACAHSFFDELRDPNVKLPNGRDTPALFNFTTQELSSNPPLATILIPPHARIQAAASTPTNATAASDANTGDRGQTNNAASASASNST
Sequence of Mitogen-activated protein kinase 1 (Homo sapiens) (P28482 whole entry): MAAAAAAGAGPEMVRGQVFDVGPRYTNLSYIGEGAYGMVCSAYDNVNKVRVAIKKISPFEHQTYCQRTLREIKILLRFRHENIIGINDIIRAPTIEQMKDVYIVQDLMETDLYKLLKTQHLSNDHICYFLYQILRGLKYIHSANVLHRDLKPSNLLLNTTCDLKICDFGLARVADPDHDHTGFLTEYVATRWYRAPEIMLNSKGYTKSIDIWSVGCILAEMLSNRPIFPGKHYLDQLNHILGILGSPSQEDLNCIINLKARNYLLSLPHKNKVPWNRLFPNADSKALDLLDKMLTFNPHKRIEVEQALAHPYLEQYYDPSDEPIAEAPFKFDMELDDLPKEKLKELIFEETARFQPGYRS
Sequence of Tyrosine-protein kinase ABL1 (Homo sapiens) (P00519 whole entry): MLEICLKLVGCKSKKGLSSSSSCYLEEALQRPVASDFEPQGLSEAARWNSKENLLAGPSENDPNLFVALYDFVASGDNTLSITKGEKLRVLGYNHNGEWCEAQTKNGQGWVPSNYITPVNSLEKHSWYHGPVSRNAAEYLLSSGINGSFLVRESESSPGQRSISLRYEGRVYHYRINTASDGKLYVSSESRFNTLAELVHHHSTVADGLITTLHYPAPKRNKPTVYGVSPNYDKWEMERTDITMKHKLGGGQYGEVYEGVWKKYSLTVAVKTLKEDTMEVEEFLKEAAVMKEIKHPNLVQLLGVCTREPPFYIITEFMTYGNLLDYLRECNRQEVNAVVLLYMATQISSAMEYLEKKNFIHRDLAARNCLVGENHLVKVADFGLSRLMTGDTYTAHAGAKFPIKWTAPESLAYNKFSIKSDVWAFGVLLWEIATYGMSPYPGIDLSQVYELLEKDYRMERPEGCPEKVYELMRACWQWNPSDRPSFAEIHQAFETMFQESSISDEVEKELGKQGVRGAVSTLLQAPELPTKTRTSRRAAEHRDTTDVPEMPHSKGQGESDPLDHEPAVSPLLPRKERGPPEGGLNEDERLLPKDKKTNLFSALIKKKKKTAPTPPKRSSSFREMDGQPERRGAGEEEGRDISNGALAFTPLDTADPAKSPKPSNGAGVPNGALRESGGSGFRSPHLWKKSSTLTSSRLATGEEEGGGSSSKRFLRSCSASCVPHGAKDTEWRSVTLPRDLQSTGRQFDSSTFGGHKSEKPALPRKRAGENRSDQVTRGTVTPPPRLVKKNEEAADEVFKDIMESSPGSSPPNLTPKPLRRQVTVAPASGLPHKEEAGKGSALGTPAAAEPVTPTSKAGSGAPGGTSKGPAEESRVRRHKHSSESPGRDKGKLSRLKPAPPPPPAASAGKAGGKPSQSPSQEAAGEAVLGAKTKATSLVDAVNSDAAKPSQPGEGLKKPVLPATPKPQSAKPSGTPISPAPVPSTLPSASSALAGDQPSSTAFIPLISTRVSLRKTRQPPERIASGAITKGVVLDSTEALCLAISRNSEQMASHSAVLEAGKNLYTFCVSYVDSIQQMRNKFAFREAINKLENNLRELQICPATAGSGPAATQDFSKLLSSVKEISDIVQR

Turning to `Nc1cccc(Nc2ncc(-c3ccc(Cl)cc3)o2)c1`, the ΔTm in experiment [1] was determined as 9.33 °C; in experiment [2], 0.39 °C; in experiment [3], 9.01 °C; in experiment [4], 0.43 °C; in experiment [5], 7.51 °C; in experiment [6], 0.54 °C. Moreover, the ΔTm in experiment [7] was 6.87 °C; in experiment [8] it was -0.45 °C.

Consider `Cc1nn(CC(F)(F)F)cc1Nc1ncc(Br)c(NCc2ccc(S(N)(=O)=O)cc2)n1`, for which the ΔTm in experiment [1] was 2.53 °C; in experiment [2], -2.79 °C; in experiment [3], 0.52 °C; in experiment [4], 0.99 °C; in experiment [5], -0.15 °C; in experiment [6], 2.84 °C. In addition, the ΔTm is 6.65 °C in experiment [7] and 1.38 °C in experiment [8].

For `CCCN1CCN(c2ccc(C(=O)NC3(C(=O)NCC#N)CCCCC3)cc2)CC1`, the ΔTm in experiment [1] is 0.17 °C; in experiment [2], -1.33 °C; in experiment [3], 0.57 °C; in experiment [4], 0.09 °C; in experiment [5], -0.34 °C; in experiment [6] it was -0.16 °C. The ΔTm in experiment [7] is -0.29 °C; in experiment [8], -0.56 °C.

`O=C(O)CCNC(=S)NCCCC[C@H](NS(=O)(=O)c1cccc(F)c1)C(=O)N[C@@H](Cc1c[nH]c2ccccc12)C(=O)NC1CCC1`: the ΔTm in experiment [1] is 0.2 °C; in experiment [2], -3.5 °C; in experiment [3], -0.16 °C; in experiment [4], -0.24 °C; in experiment [5], -0.19 °C; in experiment [6] it was 0.22 °C. Moreover, the ΔTm in experiment [7] is -2.13 °C; in experiment [8] it was -1.96 °C.

Take `O=c1c2nnc(C3CCOCC3)n2cc(Br)n1CC1CCCC1`: the ΔTm was 0.74 °C in experiment [1]; -2.93 °C in experiment [2]; 0.35 °C in experiment [3]; -0.32 °C in experiment [4]; -0.29 °C in experiment [5]; 0.23 °C in experiment [6]. The ΔTm is -1.77 °C in experiment [7] and -0.67 °C in experiment [8].

Take `CC(C)(C)OC(=O)N1CCN(C(=O)n2cc(-c3ccc(OC(F)(F)F)cc3)nn2)C(Cc2ccccc2)C1` (stereo unspecified): the ΔTm was 0.06 °C in experiment [1]; -0.12 °C in experiment [2]; 0.53 °C in experiment [3]; -0.73 °C in experiment [4]; -0.69 °C in experiment [5]; -0.4 °C in experiment [6]. The shift in melting temperature (ΔTm) was -1.5 °C in experiment [7] and -0.53 °C in experiment [8].

Turning to `CCCSc1nc(N[C@@H]2C[C@H]2c2ccc(F)c(F)c2)c2nnn([C@@H]3C[C@H](OCCO)[C@@H](O)[C@H]3O)c2n1`, the ΔTm is 0.97 °C in experiment [1]; -3.15 °C in experiment [2]; -0.32 °C in experiment [3]; -0.02 °C in experiment [4]; -1.82 °C in experiment [5]; 0.5 °C in experiment [6]. The figures for the ΔTm in experiment [7] and in experiment [8] were -2.27 °C and 0.03 °C, respectively.

Take `CCOC(=O)NCCCC(=O)NCCc1ccccc1`: the ΔTm in experiment [1] is 0.36 °C; in experiment [2], -0.9 °C; in experiment [3], -0.09 °C; in experiment [4], 0.24 °C; in experiment [5], 0.15 °C; in experiment [6], 0.16 °C. The ΔTm in experiment [7] is -1.13 °C; in experiment [8], -0.68 °C.

Consider `Cn1c(=O)c2c(nc(N3CCNCC3)n2Cc2nnc(-c3ccc(Cl)c(Cl)c3)o2)n(C)c1=O`, for which the ΔTm in experiment [1] is 0.59 °C; in experiment [2], -3.55 °C; in experiment [3] it was 0.01 °C; in experiment [4] it was 0.33 °C; in experiment [5], -0.89 °C; in experiment [6], 0.1 °C. In addition, the ΔTm in experiment [7] was -0.39 °C; in experiment [8], -0.46 °C.

Take `CN(Cc1ccccc1)c1ccc2cc(C(=O)O)c(=O)oc2c1`: the ΔTm in experiment [1] came out at 0.44 °C; in experiment [2] it was 2.11 °C; in experiment [3], 0.37 °C; in experiment [4], 0.11 °C; in experiment [5], 0 °C; in experiment [6] it was 0.54 °C. The ΔTm in experiment [7] is -1.09 °C; in experiment [8], 0.17 °C.

Regarding `CC(C)(C)c1ccc(S(=O)(=O)NCc2ccc(C(=O)Nc3cccnc3)cc2)cc1`, the ΔTm in experiment [1] is 0.45 °C; in experiment [2], -2.48 °C; in experiment [3], -0.13 °C; in experiment [4], -0.13 °C; in experiment [5], -1.45 °C; in experiment [6] it was 0.7 °C. In addition, the values for the ΔTm in experiment [7] and in experiment [8] were -2.1 °C and 0.99 °C, respectively.

With `O=C(Nc1cc(C(F)F)ns1)Nc1cc(F)ncc1CO`, the ΔTm in experiment [1] was 0.52 °C; in experiment [2] it was -1.44 °C; in experiment [3], 0.5 °C; in experiment [4], -0.49 °C; in experiment [5], 1.08 °C; in experiment [6] it was 0.14 °C. Further, the ΔTm in experiment [7] is -1.82 °C; in experiment [8], 0.59 °C.
